This is an account of results in PubChem BioAssay (Tox21).

Records with an inconclusive call do not appear. Calls of active or inactive are those of the source. Unless noted, calls come from the whole dose curve; as a rule, active = well fitted cell-killing curve with a large enough effect in the repeat runs; inconclusive = weak or mixed curves; inactive = flat fitted curve, though single readings scatter.
% is set by controls: 0 for no effect and ±100 for the full control effect.

The nature of one assay: qHTS assay to identify small molecule agonists of the progesterone receptor (PR) signaling pathway - cell viability counter screen (AID 1346799; calls by dose curve; note: nearly all actives have a fitted effect of over 45% in size; note: potency is the fitted concentration of half-maximal effect). Conditions: PR-UAS-bla HEK293T viability, CellTiter-Glo luminescence, 16 h; series mostly up to 92.4 µM; activity change, negative = cytotoxicity: at the top concentration. The essentials:
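Using the same plates as the PR reporter screen, HEK293T PR-UAS-bla cells received compounds for 16 hr at 37C and were then lysed with CellTiter-Glo; luminescence was read 30 min later at room temperature.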
For orientation: Quantitative high-throughput screening tests each substance at several concentrations.
In the case of `Oc1ccc(CCNCCCCCCNCCc2ccccc2)cc1O`, the “activity change, negative = cytotoxicity” value is 1.51% [at 42.5 µM] (inactive).
Still for that read-out and setting: the same measure for `Cc1cc(C)n(CO)n1`: -14.5% (inactive); for `O=c1c2ccccc2oc2ccccc12`: -2.33% (inactive); for `CCCCCCCCCCCCCCCCCCCl`: -1.64% [at 8.39 µM] (inactive).
Same read-out and setting: the same measure for `CC(=O)Nc1cccc(N)c1`: -2.63% (inactive); for `Clc1nc2ccccc2nc1Cl`: -0.726% (inactive).
Regarding `CC(=O)c1ccc(Cl)c(Cl)c1Cl`, the “activity change, negative = cytotoxicity” value is -1.89% (inactive).
Consider `Cc1nc2sccn2c(=O)c1CCN1CCC(=C(c2ccc(F)cc2)c2ccc(F)cc2)CC1`, for which the Potency is 29.8 µM (active).
With `CC(Cc1ccccc1)(NC(=O)CN)c1ccccc1` (centres undefined), the “activity change, negative = cytotoxicity” value is -24.5% [at 42.5 µM] (inactive).
The same measure, in the same setting: the same measure for `O=C(c1ccco1)N1CCNCC1`: 3.39% [at 42.5 µM] (inactive); for `CC(COc1ccccc1)NC(C)C(O)c1ccc(O)cc1` (centres undefined): -11.5% [at 42.5 µM] (inactive).
Consider `CCOc1ccccc1O`, for which the “activity change, negative = cytotoxicity” value was 4.17% (inactive).
As to `O=C(N[C@@H](Cc1ccccc1)[C@@H](O)C(=O)N1C[C@@H](O)[C@@H](O)C1)c1cc2cc(Cl)ccc2[nH]1`, the “activity change, negative = cytotoxicity” value is 15.9% (inactive).
With `OCCCO`, the “activity change, negative = cytotoxicity” value is 0.153% (inactive).
As to `COc1ccc(C(=O)Nc2ccccc2)cc1[N+](=O)[O-]`, the “activity change, negative = cytotoxicity” value is 0.814% (inactive).
On the same count and under the same terms, the same measure for `O=C(Cl)c1cc(Cl)cc(Cl)c1`: -23% (inactive); for `O=c1[nH]nc(-c2ccc([N+](=O)[O-])o2)o1`: 32.8% (inactive); for `COc1ccnc2c1CCCCC2S(=O)c1nc2ccccc2[nH]1` (centres undefined): 2.93% [at 42.5 µM] (inactive).
Same read-out and setting: in the case of `CCOCCn1c(N2CCCN(C)CC2)nc2ccccc21` it was -16.3% [at 42.5 µM] (inactive); in that of `OCCOc1cccc(OCCO)c1`, 0.0791% (inactive).

The next assay in a line: qHTS assay to identify small molecule antagonists of the TGF-beta/Smad signaling pathway - cell viability counter screen (AID 1346824). Note: nearly all actives have a fitted effect of over 50% in size. Conditions: SBE-bla HEK293T viability, CellTiter-Glo luminescence; series mostly up to 76.8 µM; viability change, negative = cytotoxic: at the top concentration. The essentials: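 SBE-bla HEK 293T cells, incubated overnight, then compound plus 0.25 ng/mL TGF-beta1 (stock added) for 5 hr at 37 C. Viability was read in the same wells by CellTiter-Glo luminescence after 30 min at room temperature.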
`CO[C@@H]1[C@@H](O[C@@H]2O[C@H](C)[C@@H](O[C@H]3C[C@@](C)(O)[C@@H](O)[C@H](C)O3)[C@H](N(C)C)[C@H]2O)[C@@H](CC=O)C[C@@H](C)[C@@H](O[C@@H]2CC[C@H](N(C)C)[C@@H](C)O2)/C=C/C=C/C[C@@H](C)OC(=O)C[C@H]1OC(C)=O`: the “viability change, negative = cytotoxic” value was 6.18% [at 35.3 µM] (inactive).
Same read-out and setting: the same measure for `Oc1ccc(CCNCCCCCCNCCc2ccccc2)cc1O`: 7.53% [at 35.3 µM] (inactive).
For the molecule `C=C[Si](OCC)(OCC)OCC`, the “viability change, negative = cytotoxic” value is 4% (inactive).
For `Cc1cc(C)n(CO)n1`, the “viability change, negative = cytotoxic” value was 12.6% (inactive).
The same measure, in the same setting: the same measure for `O=c1c2ccccc2oc2ccccc12`: 18.2% (inactive); for `CCCCCCCCCCCCCCCCCCCl`: -4.8% [at 6.97 µM] (inactive).
On the same count and under the same terms, the same measure for `CC(=O)Nc1cccc(N)c1`: -2.12% (inactive).
Still for that read-out and setting: in the case of `Cc1ccc(NC=O)c(C)c1` it was -3.01% (inactive).
Regarding `Clc1nc2ccccc2nc1Cl`, the “viability change, negative = cytotoxic” value was 12.8% (inactive).
Same read-out and setting: the same measure for `CC(=O)Oc1cccc2c1C(=O)c1c(OC(C)=O)cc(C(=O)O)cc1C2=O`: -0.506% [at 35.3 µM] (inactive); for `CC(=O)c1ccc(Cl)c(Cl)c1Cl`: -1.36% (inactive).
Same read-out and setting: the same measure for `CCCc1nc(C)c2c(=O)[nH]c(-c3cc(S(=O)(=O)N4CCN(CC)CC4)ccc3OCC)nn12`: 18.6% [at 35.3 µM] (inactive); for `CCCCCCCCCC(C)C=O` (centres undefined): -5.63% (inactive); for `CC(C)(Cc1c[nH]c2ccccc12)NCC(O)COc1ccccc1C#N` (centres undefined): -3.51% [at 35.3 µM] (inactive).
For the molecule `Cc1nc2sccn2c(=O)c1CCN1CCC(=C(c2ccc(F)cc2)c2ccc(F)cc2)CC1`, the “viability change, negative = cytotoxic” value is -15.9% [at 35.3 µM] (inactive).
Take `CC(Cc1ccccc1)(NC(=O)CN)c1ccccc1` (centres undefined): the “viability change, negative = cytotoxic” value is -3.81% [at 35.3 µM] (inactive).
As for `O=C(c1ccco1)N1CCNCC1`, the “viability change, negative = cytotoxic” value is 7.24% [at 35.3 µM] (inactive).
Same read-out and setting: in the case of `CC(COc1ccccc1)NC(C)C(O)c1ccc(O)cc1` (centres undefined) it was 3% [at 35.3 µM] (inactive).
On the same count and under the same terms, the same measure for `CCc1cnc(C(=O)O)c(C(=O)O)c1`: 9.62% (inactive); for `CCOc1ccccc1O`: 3.54% (inactive); for `O=S(=O)(O)c1cc(Cl)c(Cl)cc1Cl`: 0.875% (inactive).
Same read-out and setting: in the case of `O=C(N[C@@H](Cc1ccccc1)[C@@H](O)C(=O)N1C[C@@H](O)[C@@H](O)C1)c1cc2cc(Cl)ccc2[nH]1` it was 7.04% (inactive); in that of `CCC(CC)C(=O)O`, 3.95% (inactive).
`CC[C@H](NC(C)C)[C@H](O)c1ccc(O)c2[nH]c(=O)ccc12`: the “viability change, negative = cytotoxic” value was 6.16% [at 35.3 µM] (inactive).
